Data as given in PubChem BioAssay AID687014 (The Scripps Research Institute Molecular Screening Center, 2013).
The campaign covered roughly 370,000 compounds. About 6,800 (1.8%) were called active. Shown is part of a subset that was picked to be rich in actives. A number with no mark means an inactive call.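 The calls were made as follows: active = activation above a cutoff set at the mean of all screened compounds plus 3 SD (cut at about 10% in these data); inactive = the rest.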

test system: Nuclear hormone receptor DAF-12 (Heterodera glycines), GAL4 fusion; assay: H. glycines DAF-12 receptor agonists, primary screen, cell-based, luminescence, HEK293, GAL4 fusion, UAS-luciferase (AID 687014); conditions: HEK293 GAL4-hgDAF12 UAS-luciferase reporter, agonist luminescence; at 6.8 µM; hits give high values; normalized to butyrate control;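 also: 0% = DMSO wells and 100% = sodium butyrate wells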

SMILES	activation
COc1ccc(C=C(C#N)C#N)c(CSc2ccccn2)c1	-4.02%
Brc1ccc(C2CC(c3ccccc3)=Nc3ccccc3N2)cc1 (stereo not drawn)	17.3% (active)
C[C@]12CCC(=O)C=C1C=CC1C2CC[C@@]2(C)C1CC[C@@]21CCC(=O)O1 (stereo partly drawn)	-2.47%
Cc1cc(C)nc(NC(=S)N2CCN(c3ccc(C(F)(F)F)cn3)CC2)c1	-6.42%
O=C(CSc1nc2c(c(=O)[nH]1)CCCC2)N1CCCCC1	-4.02%
Cc1ccc(C(=O)O/N=C(\N)c2ccccn2)cc1Cl	4.09%
COC(=O)Cc1nnn2c1[C@H](C)[C@H](c1ccccc1Br)OCC2	-0.72%
CCOC(=O)c1c(NC(C)=O)sc2c(O)c(Br)ccc12	1.29%
O=C(Nc1ccc(S(=O)(=O)N2CCCC2)cc1Cl)C1=COCCO1	-1.4%
COC(=O)c1ccc(CN2C(=O)[C@]3(OCCC=C[C@H]3C)c3c(Br)cccc32)cc1	4.21%
CCc1ccc(NC(=O)Cn2nnc(C(=O)NCc3ccc4c(c3)OCO4)c2N)cc1	-0.22%
CCCN1C(=O)c2[nH]nc(-c3ccccc3)c2C1c1ccccc1 (stereo not drawn)	-0.37%
Clc1ccc(Cc2nnc(-c3cccs3)o2)cc1	12.7% (active)
Cc1cc(C)cc(N(CC(=O)NC2CCCC2)C(=O)CCC(=O)Nc2cc(C)on2)c1	-1.1%
COc1ccc(NC(=S)N2N=CCC2c2ccccc2)cc1 (stereo not drawn)	16.5% (active)
CCCN(CCC)c1ccc(C(O)c2nnc(-c3ccccc3)o2)cc1 (stereo not drawn)	-0.77%
Nc1ncnc2c1ncn2[C@@H]1O[C@H](C(=O)N[C@@H](CCc2ccccc2)C(=O)NCC(=O)N2CCOCC2)[C@@H](O)[C@H]1O	1.87%
COc1ccc(/C=N/Nc2ncnc3sc4c(c23)CCCC4)cc1O	5.98%
O=C(Nc1ccccc1)N1CCN(Cc2nc3ccccc3c(=O)[nH]2)CC1	3.62%
COC1=C[C@H](C(=O)NCCNC(C)=O)[C@H](C)[C@@H](c2ccccc2)CC1=O	-1.27%
Cc1nccn1CCC1CCCCN1C(=O)CCc1nnc(-c2ccsc2)o1 (stereo not drawn)	-0.93%
CC(C)(C)OC(=O)N[C@H](C(=O)OC(C)(C)C)c1ccc(Br)cc1	2.51%
CC(Sc1nnc(Cc2ccc([N+](=O)[O-])cc2)o1)C(N)=O (stereo not drawn)	-0.65%
O=C(Nc1ccn(Cc2ccccc2)n1)c1cccc(F)c1	20% (active)

SMILES	activation
O=C(Nc1cccc(F)c1)NC1CCCc2ccccc21 (stereo not drawn)	-1.37%
CC[C@@H](CCC(=O)N(c1ccccc1)c1ccccc1)C1CC1	0.58%
CCOc1ccc(OCc2cccc(C(=O)N(CC)CC)c2)cc1	15.3% (active)
Cc1ccccc1CC1(CO)CCCN(C(=O)c2cc(-c3ccccc3)no2)C1 (stereo not drawn)	-2.47%
CC(=O)c1cc(C#N)c(SCC(=O)C(C)(C)C)nc1C	27.1% (active)
CC(/C=N/NC(=O)c1cc(-c2ccc3ccccc3c2)n[nH]1)=C\c1ccco1	20.6% (active)
O=C(Nc1ccccc1)Nc1nc2ccccc2s1	26.4% (active)
Cc1cnc(C(=O)OCC(=O)N2CCc3ccccc32)cn1	1.4%
NC(=O)c1c(NC(=O)CSc2nnc(-c3ccco3)n2N)sc2c1CCCC2	0.59%
CCC(C(=O)Nc1c(C)cccc1C)n1c(-c2cc(C)cs2)nc2ccccc21 (stereo not drawn)	2.55%
CCCCNC(=O)C[C@H]1C[C@@]2(C(=O)OC)C(=C[C@H](COCc3ccccc3)O[C@@H]2C)N(Cc2ccc(Cl)cc2Cl)C1=O	0.35%
CCCNC(=O)CCc1c(C)nc2c(c(C)nn2-c2ccc(C)cc2)c1C	-0.59%
CN(CCc1ccccc1)c1ccc([N+](=O)[O-])cn1	2.43%
CCCOc1ccc(Oc2c(Cl)cnn(Cc3cccc4ccccc34)c2=O)cc1	-0.9%
CC(=O)Nc1cccc(C(=O)OCN2C(=O)c3ccccc3C2=O)c1	-0.37%
CCOc1ccc(-n2c(SCC(=O)Nc3cc(C)c(NC(=O)c4ccccc4)cc3OC)nnc2-c2cccs2)cc1	7.81%
CCC(C)(C)C1CCC(=NNC(=O)c2ccc(Br)o2)CC1 (stereo not drawn)	7.56%
O=C(c1ccc(C(F)(F)F)cc1)C1CCCN(C(=O)c2csnn2)C1 (stereo not drawn)	-0.18%
Cc1ccc(C(=O)NNC2=Nc3cc([N+](=O)[O-])ccc3OC2)cc1	4.07%
COC(=O)c1ccc(COC(=O)C2CCN(S(=O)(=O)c3c(Cl)cccc3Cl)CC2)o1	-1.37%
COc1ccc(N2CCN(CCNS(=O)(=O)c3ccc(Cl)s3)CC2)cc1	2.51%
CCOC(=O)[C@]12CCCC3=C1N(CCC3)C(=O)[C@@H](CC(=O)N1CCSCC1)C2	-0.16%
CCCCC(=O)N[C@@H]1CC[C@@]23CCCN2C(=O)CCC[C@H]3[C@H]1C	0.52%
CC(C)c1ccc(Nc2nnc(SCC(=O)c3nnc(-c4ccccc4)o3)s2)cc1	17.7% (active)

SMILES	activation
COc1ccc(C(=O)Nc2ccnn2C2CCN(Cc3ccncc3)CC2)cc1	-1.76%
CN1CCN(c2ccc(NC(=O)c3ccccc3)cc2)CC1	10.5% (active)
CCC(=O)c1c(CC)c2n3c1=CC[C@H]3CC(Br)C=2 (stereo partly drawn)	-0.81%
CCOc1cccc(C(=O)Nc2cnn(Cc3ccccc3)c2)c1	2.99%
O=C(NC1CCCCN(Cc2cccc(C(F)(F)F)c2)C1=O)c1ccccc1I (stereo not drawn)	-2.42%
C=CCN1[C@@H](Cc2ccccc2)COc2cccc(N3CCSCC3)c2S1(=O)=O	3.43%
O=C(O)c1n[nH]nc1-c1ccccc1	-0.69%
Cc1cc(Cl)ccc1-c1nc(NCCN(C)C)nc2ccsc12	1.09%
COc1ccc(C2CC=C(C(=O)O)C(c3ccccc3F)N2S(=O)(=O)c2ccc(C)cc2)cc1OC (stereo not drawn)	3.93%
Oc1cccc2cc(-c3ccncc3)cnc12	15.1% (active)
O=C(Nc1ccc2c(c1)OCO2)C1CC(c2c(F)cccc2Cl)=NO1 (stereo not drawn)	7.76%
CC(C)C(C#CC1CC1)N(Cc1ccc2c(c1)OCO2)C(N)=NC(=O)/C=C/c1cccc(C(F)(F)F)c1 (stereo not drawn)	0.47%
CC[C@H](C)[C@H]1CNC(=O)C(=O)N1CC1CCN(CCc2ccc(OC)c(OC)c2)CC1	-1.21%
COc1ccc(CCC(=O)OCC(=O)Nc2ccc(C)c(S(=O)(=O)N(C)C)c2)cc1	-1.79%
Cc1cc(C)c(C#N)c(SCC(=O)Nc2ccccc2)n1	11.8% (active)
C[C@H](C(=O)N(C)c1ccccc1)[C@@H](O)c1ccc2ccccc2c1	-1.62%
Oc1ccccc1-c1cc(-c2ccc(Cl)cc2)n[nH]1	20.1% (active)
CC(OC(=O)CNC(=O)c1ccco1)C(=O)Nc1ccc(Cl)cn1 (stereo not drawn)	1.56%
Fc1ccccc1-c1cc2cc3c(cc2cn1)OCO3	16.3% (active)
CCCCCCCCN1C(=O)[C@@H](CC(=O)NCCCC)C[C@@]2(C(=O)OC)C1=C[C@H](C(C)(C)C)O[C@@H]2C	0.13%
C[C@@H]1CN([C@H](C)CO)C(=O)CCCn2cc(nn2)CO[C@H]1CN(C)C(=O)Nc1ccc(N2CCCCC2)cc1	5.88%
O=C(/C=C/c1ccc2c(c1)OCCO2)c1ccc(O)cc1	11.8% (active)
Nc1ccn([C@@H]2O[C@H](C(=O)N[C@H]3CCCCNC3=O)[C@@H](O)[C@H]2O)c(=O)n1	0.25%
COc1ccc(-c2csc3nc(-c4ccccc4F)oc(=O)c23)cc1OC	-0.2%

SMILES	activation
COc1ccc2c(c1)CN1CN(CCc3ccccc3)S(=O)(=O)CC21 (stereo not drawn)	0.93%
CC(=O)c1ccc(NC(=O)CSC(=S)N2CCCC2)cc1	7.4%
COc1ccc(/C=N/NC(=O)Cn2cc(C(F)(F)F)ccc2=O)cc1	-5.01%
Cc1nonc1C(=O)N/N=C/c1ccc(O)cc1	10.9% (active)
O=C1Nc2ccccc2C1=NN=Cc1ccco1	0.84%
O=C1CSc2ccc(C(=O)NCc3ccccn3)cc2N1	3.35%
Cc1ccc(-c2nc(-c3ccncc3)no2)c(C)c1	12.5% (active)
Cc1ccc(S(=O)(=O)NCCC(=O)Nc2cccc(S(N)(=O)=O)c2)cc1C	1.82%
CCSc1ccccc1C(=O)Nc1ccc2c(c1)OCO2	3.85%
O=C(Nc1ccc(Cl)cn1)c1ccc2c(c1)OCCO2	18.1% (active)
CCOC(=O)[C@]12CCCC=C1N(CCCOC)C(=O)[C@@H]2CC(=O)N1CCOCC1	0.45%
CC(C)C[C@H](NC(=O)C1CC(=O)N(c2ccc3c(c2)OCCO3)C1)C(=O)NC1CCCC1 (stereo partly drawn)	-2.12%
Cc1ccc(NC(=O)c2sccc2C)cc1[N+](=O)[O-]	14.2% (active)
CCC(=O)OCCCN1C(=O)CCC12CCC(c1ccccc1)CC2 (stereo not drawn)	-0.73%
C=CCc1c(C)nc2cc(-c3ccccc3)[nH]n2c1=O	11.2% (active)
O=S(=O)(c1ccccc1)N1CCC(c2nc3ccccc3o2)CC1	-0.98%
Nn1c(SCC(=O)Nc2cccc3ccccc23)nnc1-c1cc(-c2ccc(F)cc2)n[nH]1	-2.56%
CCN(CC(=O)Nc1ccc(C)c(S(=O)(=O)N(C)C)c1)Cc1ccccc1	2.76%
CN(Cc1nc2ccc(F)cc2[nH]1)Cc1nc(CC2CC2)no1	-0.98%
CN1C(=O)C(Br)(Br)CC1c1cccnc1 (stereo not drawn)	2.1%
COc1ccccc1C1C(C(N)=O)=C(C)Nc2nc(CCCO)nn21 (stereo not drawn)	0.62%
